Hits are enriched below; roughly 1.3% of the tested compounds scored in any of these assays.
hERG WT inh: qHTS for Inhibitors of KCHN2 3.1: Wildtype qHTS | Voltage-gated inwardly rectifying potassium channel KCNH2 (Homo sapiens), Q12809 | U2OS, BacMam KCNH2, thallium flux FluxOr; hits give low values | activity change, % at 1.84 µM | 340,000 compounds, 0.37% hits | AID 720551, 2013;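 active = maximum activity change below -70%; inconclusive = maximum activity change between -70% and -50%; inactive = maximum activity change above -50%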
Target sequence (Q12809 whole entry, looked up): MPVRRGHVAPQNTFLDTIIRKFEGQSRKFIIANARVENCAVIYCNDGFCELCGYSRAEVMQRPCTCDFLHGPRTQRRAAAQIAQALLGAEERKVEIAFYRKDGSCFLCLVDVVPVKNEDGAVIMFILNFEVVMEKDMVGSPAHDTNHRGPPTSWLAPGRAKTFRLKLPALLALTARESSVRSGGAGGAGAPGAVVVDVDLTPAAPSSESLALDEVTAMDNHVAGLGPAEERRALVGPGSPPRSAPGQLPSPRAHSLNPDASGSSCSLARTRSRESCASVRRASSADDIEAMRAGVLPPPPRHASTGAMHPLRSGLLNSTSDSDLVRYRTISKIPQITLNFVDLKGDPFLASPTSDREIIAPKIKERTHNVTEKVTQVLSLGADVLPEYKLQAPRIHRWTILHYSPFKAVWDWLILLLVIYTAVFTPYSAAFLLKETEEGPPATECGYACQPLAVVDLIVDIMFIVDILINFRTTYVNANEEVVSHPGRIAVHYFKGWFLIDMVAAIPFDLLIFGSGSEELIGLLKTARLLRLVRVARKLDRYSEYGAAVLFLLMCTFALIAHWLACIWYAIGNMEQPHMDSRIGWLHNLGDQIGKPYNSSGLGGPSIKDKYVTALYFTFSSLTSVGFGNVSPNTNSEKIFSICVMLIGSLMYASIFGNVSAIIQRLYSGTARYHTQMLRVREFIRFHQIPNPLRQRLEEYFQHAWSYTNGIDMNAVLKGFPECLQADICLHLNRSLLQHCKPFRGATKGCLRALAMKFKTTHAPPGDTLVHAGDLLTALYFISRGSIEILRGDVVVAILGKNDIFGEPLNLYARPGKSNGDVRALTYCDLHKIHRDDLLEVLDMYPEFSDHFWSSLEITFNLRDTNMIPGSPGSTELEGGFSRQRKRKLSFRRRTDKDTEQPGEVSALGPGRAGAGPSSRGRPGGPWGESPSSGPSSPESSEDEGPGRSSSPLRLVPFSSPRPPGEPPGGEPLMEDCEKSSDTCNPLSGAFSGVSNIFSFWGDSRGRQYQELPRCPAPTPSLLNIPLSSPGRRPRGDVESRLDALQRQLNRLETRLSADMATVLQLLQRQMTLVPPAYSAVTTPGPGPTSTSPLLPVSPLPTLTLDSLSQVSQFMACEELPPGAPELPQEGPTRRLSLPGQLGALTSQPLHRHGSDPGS
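U2OS cells transduced with wild-type KCNH2 virus are loaded with FluxOr dye for 45 min, and thallium flux is measured in kinetic reads before and after stimulation buffer. Rate constants are normalized to DMSO controls.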
TRPV1 PAM: HTS Assay for Compounds that Act as Potentiators of the Vanilloid Receptor 1; Transient receptor potential cation channel subfamily V member 1 (Homo sapiens), Q8NER1; TRPV1-expressing cells, Fluo-8 calcium influx, capsaicin EC20 potentiation; potentiation, % at 8.33 µM; 320,000 compounds, 0.02% hits; in the data active = potentiation above about 80%; inconclusive = between about 30% and that limit
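TRPV1-expressing cells were cultured overnight at 35.5C and loaded with Fluo-8 calcium dye for 40 to 90 min at room temperature. After a 10 s baseline, compound was added and calcium influx was read kinetically for 3 min (ex 480/em 520 nm).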
TRPV1 ag: HTS Assay for Compounds that Act as Agonists of the Vanilloid Receptor 1; activation, % at 8.33 µM; AID 540275, 2011; Transient receptor potential cation channel subfamily V member 1 (Homo sapiens), Q8NER1; 320,000 compounds, 0.19% hits; TRPV1-expressing cells, Fluo-8 calcium influx, agonist mode; in the data active = activation above about 80%; inconclusive = between about 30% and that limit
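Fluo-8 calcium influx in TRPV1-expressing cells, kinetic read (ex 480/em 520 nm). Compound added and read 3 min for agonist activity, followed by capsaicin at EC20 final and 2 min further read for enhancement.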
KCNH2 3.1 block: qHTS for Inhibitors of KCHN2 3.1: Mutant qHTS | Potassium voltage-gated channel subfamily H member 2, brain isoform KCNH2 3.1 (human) | U2OS KCNH2 3.1, thallium flux FluxOr; hits give low values | activity change, % (tested at about 1.8 µM) | 340,000 compounds, 0.95% hits;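 active = maximum activity change below -70%; inconclusive = maximum activity change from -70% to -50%; inactive = maximum activity change above -50%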;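 also: thallium influx rate constant from kinetic fluorescence after stimulation buffer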
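Thallium flux read-out: FluxOr dye with Red40 quencher in HBSS/HEPES, 45 min at RT. Rate constants from kinetic reads were normalized to positive and negative DMSO controls. Cells: U2OS virally expressing the 3.1 isoform.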
Each line names hits and unclear results; the compound was inactive in the other large screens.

COc1ccc(-c2c(C3=CCCCC3)oc3ccc(-c4ccc5c(c4)OCO5)cc23)cn1	none (no result: TRPV1 PAM, TRPV1 ag)
OC(CNCC1CCCO1)Cn1c2ccc(Cl)cc2c2cc(Cl)ccc21 (stereo unspecified)	hERG WT inh inconclusive, KCNH2 3.1 block -98.5
Cc1nc(-c2ccc(F)cc2)c(CC(=O)N2CCN(S(=O)(=O)c3cccc(F)c3)CC2)s1	TRPV1 ag inconclusive
COc1ccc(OC)c2c1sc(=NC(=O)C1COc3ccccc3O1)n2C (stereo unspecified)	KCNH2 3.1 block inconclusive
COc1ccc(CNC(=O)C(C)c2ccc([N+](=O)[O-])cc2)cc1 (stereo unspecified)	TRPV1 ag 80
O=C(Nc1ccccc1)C1C(c2ccccc2)C1(Cl)Cl (stereo unspecified)	TRPV1 ag 84
COc1ccc(C)cc1S(=O)(=O)NCCC1=CCCCC1	hERG WT inh -257
O=C(c1cc2cc(F)ccc2[nH]1)N(Cc1cccnc1)CC1CCCN(C2CCCCC2)C1 (stereo unspecified)	KCNH2 3.1 block -109
O=C1CCC(C(=O)NCc2ccccc2)N1 (stereo unspecified)	none
O=C(CN1CCN(S(=O)(=O)c2ccc(F)cc2)CC1)Nc1ccccc1C(=O)NC1CC1	none
CCOc1ccccc1/C=C/c1onc(C)c1S(=O)(=O)N1CCC(C(=O)N(CC)CC)CC1	KCNH2 3.1 block -95.2
COc1ccccc1C(=O)Nc1ccc(S(=O)(=O)Nc2cnc3ccccc3n2)cc1	none
CCOc1ccc2nc(N3CCC(C(=O)N4CCN(C(=O)c5ccco5)CC4)CC3)sc2c1	KCNH2 3.1 block -77
Oc1ccc(Nc2nc(N3CCCC3)c3ccccc3n2)cc1	KCNH2 3.1 block -87
COc1cc(CNc2nc3ccccc3n2Cc2ccccc2)ccc1O	none (no result: TRPV1 PAM, TRPV1 ag)
COc1ccc(CSC(=N)N)cc1[N+](=O)[O-]	none
COc1ccc(NC2CCCN(C(=O)CN3C(=O)c4ccccc4C3=O)C2)cc1OC (stereo unspecified)	none
Cc1ccc(-n2nnnc2/C=C\Nc2cc(C)on2)cc1	none
COc1nc(N2CCOCC2)nc(C)c1[N+](=O)[O-]	hERG WT inh -107
CNC(=S)NC1CC2CCCC(C1)N2Cc1ccc(C)cc1 (stereo unspecified)	KCNH2 3.1 block -83 (no result: hERG WT inh)
Cc1ccc(S(=O)(=O)Nc2cccnc2)cc1C	none
CCOC(=O)C1(Cc2ccccc2)CCN(Cc2cccc(OC)c2O)CC1	none
COc1ccc(OCCN2CCN(C(=O)c3ccc(OC)cc3)CC2)cc1	none
